High-throughput results deposited in PubChem by Sanford-Burnham Center for Chemical Genomics.
PPC-1+TRAIL kill: PPC-1 cancer cell killing with TRAIL present. PPC-1 cells + TRAIL, ATPLite viability luminescence. cell killing (% activity), % at 4 µM or 5 µM. 220,000 compounds, 0.41% hits. AID 1443;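 active = cell killing above 50% in the first pass at 4 µM, then a duplicate retest at 5 µM averaging 50% or more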
SENP8 block-1: inhibitors of human SENP8 protease. purified SENP8, Z-RLRGG-aminoluciferin cleavage, luminescence. inhibition, % at 10 µM. Q96LD8. AID 2540. 330,000 compounds, 1.2% hits; in the data active = inhibition above about 50%
Target sequence (Q96LD8 whole entry, looked up): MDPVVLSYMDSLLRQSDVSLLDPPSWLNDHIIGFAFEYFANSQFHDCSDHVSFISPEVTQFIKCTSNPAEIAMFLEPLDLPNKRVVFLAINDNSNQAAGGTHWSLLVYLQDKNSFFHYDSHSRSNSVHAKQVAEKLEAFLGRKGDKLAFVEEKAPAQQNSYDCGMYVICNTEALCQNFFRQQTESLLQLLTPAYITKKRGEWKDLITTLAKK
SENP7 block: inhibitors of human SENP7 protease. 330,000 compounds, 1.5% hits. Q9BQF6. recombinant SENP7, Z-RLRGG-aminoluciferin luminescence, 40 min. inhibition, % at 5 µM;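 active = inhibition above about 50% at the single test dose, limit read from the data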
SENP8 block-2: inhibitors of human SENP8 protease. Q96LD8. recombinant SENP8, Nedd8 substrate fluorescence. inhibition, % at 20 µM. 360,000 compounds, 0.64% hits; in the data active = inhibition mostly above about 40%, no sharp cut-off; inactive = mostly below about 27%
TRAIL sens C8: caspase-8 TRAIL sensitization; NB7+C8 cells + TRAIL, ATPlite viability luminescence; inhibition (viability loss, TRAIL sensitization), % at 10 µM; 360,000 compounds, 1% hits;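 active = compounds causing at least 50% loss of cell viability in the single-dose screen, relative to plate controls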
SENP6 inh: inhibitors of human SENP6 protease | Recombinant SENP6 catalytic domain, aminoluciferin luminescence | AID 2599 | 330,000 compounds, 1.8% hits | Q9GZR1 | inhibition, % at 10 µM;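 active = inhibition above about 50% at the single tested dose, limit read from the data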
SENP8 conf: confirmation of human SENP8 protease inhibitors; AID 488912; inhibition, % at 12.5 µM; 6,200 compounds, 40% hits; Recombinant SENP8, Z-RLRGG-aminoluciferin luminescence, 60 min; shares compounds with SENP7 block;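 active = mean inhibition across replicates above about 50%, limit read from the data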
SENP6 confirm: confirmation of human SENP6 protease inhibitors; 6,200 compounds, 58% hits; recombinant SENP6, Z-RLRGG-aminoluciferin luminescence; shares compounds with SENP7 block; inhibition, % at 12.5 µM
SENP7 confirm: confirmation of human SENP7 protease inhibitors; inhibition, % at 12.5 µM; recombinant SENP7, Z-RLRGG-aminoluciferin luminescence, 40 min; shares compounds with SENP7 block; 6,200 compounds, 69% hits
Casp3 select: selectivity test for SENP inhibitors: human caspase-3 inhibition. shares compounds with SENP7 block. purified caspase-3, Z-DEVD-aminoluciferin luminescence, 60 min. inhibition, % at 12.5 µM. 6,200 compounds, 60% hits. AID 488918;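 active = mean inhibition above about 50%, limit read from the data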
Target sequence (P42574 28-227 limits assumed): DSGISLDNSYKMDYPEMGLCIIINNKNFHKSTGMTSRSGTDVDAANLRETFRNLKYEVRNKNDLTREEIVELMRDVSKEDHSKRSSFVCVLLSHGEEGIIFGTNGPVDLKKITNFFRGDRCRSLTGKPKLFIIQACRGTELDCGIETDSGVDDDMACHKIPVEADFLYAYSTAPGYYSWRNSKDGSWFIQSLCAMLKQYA
Luc interf: interferes with luciferase luminescence in SENP counter-screen; Pre-incubated SENP8/Z-RLRGG-aminoluciferin, luciferase luminescence interference; 6,200 compounds, 39% hits; shares compounds with SENP7 block; inhibition, % at 12.5 µM;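 active = mean inhibition above about 50% when retested at one dose, limit read from the data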
Each line names hits and unclear results; the compound was inactive in the other large screens (follow-up assays come after a bar, where shown). Rows were chosen to be rich in hits. Some 3% of all compounds tested hit in one or more screens of this group.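 Rule for the calls, unless noted: active = mean inhibition above about 50% in the one-dose retest (limit read from the data); inactive = the rest.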

COCCNC(=O)CN1C(=O)COc2ccc(S(=O)(=O)N3CC(C)CC(C)C3)cc21 (stereo not given)	none (no result: PPC-1+TRAIL kill)
Cc1ccccc1-c1nnc(NC(=O)CSc2nc3ccccc3s2)s1	none
Cc1ccc2nc(NC(=O)COC(=O)c3ccncc3)sc2c1	none
CC(=O)NCc1ccc(-c2nc3ccccc3s2)cc1	SENP8 block-1 64, SENP7 block 72, SENP6 inh 80 | SENP8 conf inactive | SENP6 confirm 59 | SENP7 confirm 87 | Casp3 select 77 | Luc interf inactive
O=C(O)c1cccc(-c2noc(-c3cccc(Cl)c3)n2)c1	SENP8 block-1 98, SENP7 block 101, TRAIL sens C8 62, SENP6 inh 99 (no result: PPC-1+TRAIL kill) | SENP8 conf 99 | SENP6 confirm 100 | SENP7 confirm 103 | Casp3 select 98 | Luc interf 96
Cc1ccnc(NC(=O)c2cc3ccccc3o2)c1	SENP8 block-1 90, SENP7 block 99, TRAIL sens C8 86, SENP6 inh 94 (no result: PPC-1+TRAIL kill) | SENP8 conf 96 | SENP6 confirm 97 | SENP7 confirm 102 | Casp3 select 97 | Luc interf 94
COc1ccc(-c2cc(N3C(=O)Nc4ccccc4N3O)n[nH]2)cc1	none
CCn1c(O)c(/C=C2\C=NN=C2c2ccccc2)sc1=S	none
COc1ccc(C(NC(=O)C2CCN(C/C=C/c3ccc(OC(C)=O)c(OC)c3)CC2)c2ccccn2)cc1 (stereo not given)	none (no result: PPC-1+TRAIL kill, SENP8 block-1, SENP7 block, SENP6 inh)
c1ccc2sc(-c3ccc4c(c3)OCO4)nc2c1	PPC-1+TRAIL kill 58, SENP8 block-1 96, SENP7 block 100, TRAIL sens C8 73, SENP6 inh 97 | SENP8 conf 98 | SENP6 confirm 100 | SENP7 confirm 103 | Casp3 select 98 | Luc interf 95
Cc1ccc2c(CC(=O)N3CCc4ccccc43)coc2c1	SENP8 block-1 66.1, SENP7 block 81.9, SENP6 inh 81.3 | SENP8 conf inactive | SENP6 confirm inactive | SENP7 confirm 59.5 | Casp3 select 69.5 | Luc interf inactive
CCCCc1nc2cc(C(=O)NC3CCOC(C)(C)C3)ccc2o1 (stereo not given)	SENP7 block 80 (no result: PPC-1+TRAIL kill) | SENP8 conf inactive | SENP6 confirm inactive | SENP7 confirm inactive | Casp3 select inactive | Luc interf inactive
O=C(Nc1ccc(F)c(Cl)c1)Nc1nnc([C@@H]2O[C@H](CO)[C@@H](O)[C@H]2O)s1	none (no result: PPC-1+TRAIL kill, SENP8 block-1, SENP7 block, SENP6 inh)
Cc1ccc(-n2nnc(-c3cnc4ccccc4c3)n2)cc1	SENP7 block 79 | SENP8 conf inactive | SENP6 confirm inactive | SENP7 confirm inactive | Casp3 select inactive | Luc interf inactive
O=C1CCCN1CCCNc1nc2c(S(=O)(=O)c3ccccc3)nnn2c2ccc(Cl)cc12	none (no result: PPC-1+TRAIL kill)
CC(C)(C(=O)c1cccnc1)c1cccnc1	none (no result: PPC-1+TRAIL kill)
COc1ccc(O)c(-c2cc(-c3cccc(Br)c3)n[nH]2)c1	SENP6 inh 59 | SENP8 conf inactive | SENP6 confirm inactive | SENP7 confirm 69 | Casp3 select inactive | Luc interf inactive
CCCCc1nc(SCc2ccc([N+](=O)[O-])cc2)n[nH]1	none
CCCCn1c(NC(=O)c2ccc(Br)o2)c(S(=O)(=O)c2ccccc2)c2nc3ccccc3nc21	SENP8 block-1 86, SENP6 inh 87 | SENP8 conf inactive | SENP6 confirm inactive | SENP7 confirm inactive | Casp3 select inactive | Luc interf inactive
N/C(=N\OC(=O)c1ccncc1)c1cccc([N+](=O)[O-])c1	none (no result: PPC-1+TRAIL kill)
COc1ccc(-c2cn3ccc4ccccc4c3n2)cc1	SENP8 block-1 83, SENP7 block 92, SENP6 inh 92 | SENP8 conf inactive | SENP6 confirm 86 | SENP7 confirm 100 | Casp3 select 87 | Luc interf inactive
CN(C(=O)c1cccc(NC(=O)Cc2cccc(NC(=O)C3CCN(C(=O)CCc4ccccc4)CC3)c2)c1)C1CC1	none (no result: PPC-1+TRAIL kill, SENP8 block-1, SENP7 block, SENP6 inh)
O=C(Nc1c(-c2ccccc2)[nH][nH]c1=O)c1ccccc1	none (no result: PPC-1+TRAIL kill, SENP8 block-1, SENP7 block, SENP6 inh)
